Sampled rows, rich in hits. Any-hit rate of the full collection: about 4%.
D1 antagonist = Antagonist of Human D 1 Dopamine Receptor: qHTS; D(1A) dopamine receptor (Homo sapiens), P21728; HEK293 TREx D1 cells, calcium flux, dopamine EC80; stronger effect = lower value; activity change, negative = inhibition, % at 10 µM; 360,000 compounds, 3.2% hits; AID 504652, 2011; in the data active = activity change below about -30%
Target sequence (P21728 whole entry, looked up): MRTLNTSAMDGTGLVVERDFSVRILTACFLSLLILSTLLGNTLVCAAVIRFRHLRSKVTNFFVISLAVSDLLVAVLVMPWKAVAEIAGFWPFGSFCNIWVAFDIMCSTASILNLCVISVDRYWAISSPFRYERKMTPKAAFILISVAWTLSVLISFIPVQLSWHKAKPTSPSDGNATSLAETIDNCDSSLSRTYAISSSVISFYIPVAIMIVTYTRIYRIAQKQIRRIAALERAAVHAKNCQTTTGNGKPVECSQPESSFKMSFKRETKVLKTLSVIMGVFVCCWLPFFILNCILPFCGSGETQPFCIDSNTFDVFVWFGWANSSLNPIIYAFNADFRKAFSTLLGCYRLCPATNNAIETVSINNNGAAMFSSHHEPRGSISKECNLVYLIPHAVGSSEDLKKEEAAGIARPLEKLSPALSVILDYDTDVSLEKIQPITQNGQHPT
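Allosteric or orthosteric antagonism assessed as attenuation of the calcium response to EC80 dopamine, added 180 s after compound, in induced HEK293 Trex D1 cells loaded with no-wash calcium dye.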
D1 ag = Allosteric Agonists of the Human D1 Dopamine Receptor: qHTS; HEK293 T-REx D1 cells, calcium flux, agonist mode; activation, % at 2 µM; 360,000 compounds, 1% hits; AID 504660, 2011
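Inducible HEK293 T-REx D1 cells, force-coupled to calcium signalling, were plated at 4000 cells/well with tetracycline and held overnight at 30 C. After no-wash calcium dye loading, compound-evoked calcium rise over 180 s flagged agonists.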
D1 PAM = Potentiators of Human D1 Dopamine Receptor: qHTS | D(1A) dopamine receptor (Homo sapiens), P21728 | HEK293 TREx D1 cells, calcium flux, dopamine EC20 potentiation | potentiation, % at 10 µM | 360,000 compounds, 0.036% hits; in the data active = potentiation above about 30%
GRP78 ERSR act = qHTS for Inducers of the Endoplasmic Reticulum Stress Response (ERSR) in Human Glioma: qHTS; U87-MG GRP78 promoter luciferase reporter, 16 h; Potency, µM, usual class: activators; 420,000 compounds, 0.02% hits; active = well fitted activation curve with a large enough effect; also: series mostly up to about 76 µM; nearly all actives have a fitted effect of over 35% in size
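ERSR induction read as luciferase luminescence (Bright-Glo, 10 min at room temperature) in stably transfected human U87-MG glioma cells exposed to compounds for 16 h, using GRP78 as sensor.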
TRHR agonist = qHTS for Small Molecule Agonists and Allosteric Enhancers of Human TRH Receptor: Primary Screen for Agonists; Thyrotropin-releasing hormone receptor (Homo sapiens), P34981; 360,000 compounds, 0.18% hits; TRHR cells, calcium flux fluo-8, FDSS agonist mode; activation, % at 2 µM
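TRHR-expressing cells, plated overnight in medium with 10% serum, were loaded with fluo-8 calcium dye at room temperature. After a 10 s baseline, library compound was pin-added and calcium release was recorded kinetically (ex 480/em 530) as agonist response.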
TRHR PAM = qHTS for Small Molecule Agonists and Allosteric Enhancers of Human TRH Receptor: Primary Screen for Enhancers; Thyrotropin-releasing hormone receptor (Homo sapiens), P34981; TRHR cells, fluo-8 calcium fluorescence, EC20 TRH enhancement; enhancement, % at 2 µM; 360,000 compounds, 0.66% hits; AID 493056, 2011; in the data active = enhancement above about 30%
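Enhancer read-out: after compound pinning and an initial kinetic agonist-mode read, an EC20 of TRH (10 nM final) was injected and fluo-8 calcium signal (Ex 480/Em 530) followed at 1 s/cycle for 100 cycles in TRHR-expressing cells.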
A number is an active result; – = inactive; · = not tested or not shown; ! = repeats disagree. Rule as the data show it, unless noted: active = activation above about 30%; inactive = the rest.

SMILES | D1 antagonist | D1 ag | D1 PAM | GRP78 ERSR act | TRHR agonist | TRHR PAM
CCOC(=O)c1[nH]c(C)c(C(=O)NC)c1C | – | – | – | – | – | –
Nc1ccc2c(c1)Nc1ccccc1CC2 | -31 | – | – | – | – | –
Cc1ccc(C(=O)NCC(=O)OCc2cc(=O)n3nc(C4CCCCC4)sc3n2)cc1 | -45 | – | – | – | – | –
O=C(Cc1ccc(Cl)cc1)NNC(=S)NC(=O)c1cccs1 | – | 47.4 | – | – | – | –
Cc1cc(C)n(-c2nc(NC(C)C)nc(NC(C)C)n2)n1 | – | – | – | – | – | –
O=C(CSc1ncn[nH]1)Nc1cccc(S(=O)(=O)N2CCCCCC2)c1 | -36 | – | – | – | – | –
CN(c1ccc(OCC(=O)Nc2cc(Cl)ccc2C(=O)O)cc1)S(=O)(=O)c1ccc(F)cc1 | · | · | · | – | · | ·
COc1ccccc1C(NC(=O)C1CCN(CCOc2ccc(Cl)cc2)CC1)c1ccccn1 (configuration not stated) | · | · | · | – | · | ·
COc1ccc(OC)c(NC(=O)COC(=O)c2n[nH]c3ccccc23)c1 | -39 | – | · | – | – | –
Cc1ccc(O)c(CNc2cnc3ccccc3c2)c1 | -31 | – | – | – | – | –
Cc1nn(CC(=O)NCc2cc3ccccc3[nH]2)c(C)c1[N+](=O)[O-] | -41 | – | – | – | – | –
COc1ccc(NC(=O)c2ccc3ncsc3c2)cc1 | – | – | – | – | – | 35
c1ccc(CCNc2ccnc3cc4ccccc4cc23)cc1 | -82 | 34 | – | – | – | –
Cc1ccccc1-c1nc(CN2CCC(C(=O)NCCc3ccccc3)CC2)c(C)o1 | – | – | – | – | – | –
FC(F)(F)c1cc(-c2ccco2)nc(N2CCN(Cc3ccccc3)CC2)n1 | – | – | – | – | – | –
c1ccc(Nc2nc3ccccc3n3cnnc23)cc1 | – | – | – | – | – | 34
CCOc1ccccc1CNC(=O)Cn1ccc2cc(S(=O)(=O)N3CCCCCC3)ccc21 | – | – | – | – | – | –
O=C(C1=C(O)C(=O)N(CCN2CCOCC2)C1c1ccc([N+](=O)[O-])cc1)c1cccs1 (configuration not stated) | -75 | – | – | – | – | –
O=C(COc1ccc(Cl)cc1Cl)Nc1nnc(C2=COCCO2)o1 | -69 | – | – | – | – | –
CCOC(=O)C1=C(O)/C(=C/c2cc(OC)c(OC)c(OC)c2)N=C1C | -38 | – | – | – | – | –
CCOC(=O)NC(NC(=S)Nc1ccc(OC)cc1)C(Cl)(Cl)Cl (configuration not stated) | -34 | – | – | – | – | –
COc1ccc(Nc2nc3ccccc3s2)cc1 | -38 | – | – | – | – | –
CCC(CC)NC(=O)Nc1ccc(F)c(Cl)c1 | -45.9 | – | – | – | – | –
CC(C)S(=O)(=O)c1csc(C(=O)Nc2ccc(F)cc2)c1N | -56 | – | – | – | – | –
Cc1nc2ccc(NC(=O)c3ccc(Br)o3)cc2s1 | -31 | – | – | – | – | –
SMILES | D1 antagonist | D1 ag | D1 PAM | GRP78 ERSR act | TRHR agonist | TRHR PAM
COC(=O)c1ccc(N2CCN(CC(=O)c3ccc(-c4ccccc4)cc3)CC2)c([N+](=O)[O-])c1 | -34 | – | – | – | – | –
COc1ccc(-c2cccc(NS(=O)(=O)c3cc(C(F)(F)F)ccc3Cl)c2)nn1 | – | – | – | – | – | –
CC(C)Nc1ccc(Nc2ccnc3cc4ccccc4cc23)cc1 | – | – | – | – | – | –
CCc1cc(OCCCCNCc2ccccc2)ccc1Cl | – | 51 | – | – | – | –
CC(=O)N(C)c1ccc(NC(=S)NC(=O)/C=C/c2ccco2)cc1 | – | – | – | – | – | –
CCSC1=C(C#N)C(c2ccc(OC)c(OC)c2)CC(=O)N1 (configuration not stated) | – | – | – | – | – | –
O=C(Nc1ccc(Oc2cccnc2)cc1)c1ccccc1F | -42 | – | – | – | – | –
COC(/C=C/Nc1ccc(Cl)cc1)=C(C#N)C#N | -31 | – | – | – | – | –
Cc1ccc(CNC(=O)Cn2cc(S(=O)(=O)Cc3ccccc3F)c3ccccc32)cc1 | – | 31.7 | – | – | – | –
CN1CCN2c3ccccc3Cc3ccccc3C2C1 (configuration not stated) | – | – | – | 35µM! | – | –
CCc1ccc2oc(C(=O)Nc3cc(Cl)ccc3OC)cc(=O)c2c1 | -48 | – | – | – | – | –
COc1cccc(NC(=O)C2CCCN(S(=O)(=O)c3cccc4cccnc34)C2)c1 (configuration not stated) | -35 | – | – | – | – | –
COc1ccc(N2C(S)=C(C#N)C(=O)NC2c2ccco2)cc1 (configuration not stated) | – | – | – | – | – | –
COCCN1CCN(C(=O)C2CCC(=O)N(CCc3ccc(Cl)cc3)C2)CC1 (configuration not stated) | – | – | – | – | – | –
Cc1oc2ccc(O)c(CN3CCN(Cc4ccccc4)CC3)c2c1C(=O)Nc1ccccc1 | – | – | – | – | – | –
O=S(=O)(c1ccc(F)cc1F)N1CCN(CCO)CC1 | · | · | · | – | · | ·
O=C(Nc1cc(Cl)ccc1N1CCOCC1)c1ccc(N2CCCCC2)c([N+](=O)[O-])c1 | · | · | · | – | · | ·
CCc1c(C(=O)NNC(=S)NC2CCCCC2)csc1C | – | – | – | – | – | –
CC(=O)Nc1sc(C)c(C)c1C(=O)OCC(=O)Nc1cc(S(C)(=O)=O)ccc1Cl | – | – | – | – | – | –
CNC(=O)c1c(NC(=O)c2ccc(S(=O)(=O)N(C)c3ccccc3)cc2)sc2c1CCN(C(C)C)C2 | – | 90 | – | – | 62 | –

Compound activity from PubChem BioAssay.
